AmpC inh detg: blocks E. coli AmpC beta-lactamase in detergent assay; P00811; AmpC hydrolysis of nitrocefin, absorbance 480 nm, 0.01% Triton; Potency, µM (titrated, usually from 114 µM), hits mostly inhibitors; hit rate 0.041% among 370,000; AID 485294; note: nearly all actives have a fitted effect of over 25% in size
Target sequence (P00811 whole entry, looked up): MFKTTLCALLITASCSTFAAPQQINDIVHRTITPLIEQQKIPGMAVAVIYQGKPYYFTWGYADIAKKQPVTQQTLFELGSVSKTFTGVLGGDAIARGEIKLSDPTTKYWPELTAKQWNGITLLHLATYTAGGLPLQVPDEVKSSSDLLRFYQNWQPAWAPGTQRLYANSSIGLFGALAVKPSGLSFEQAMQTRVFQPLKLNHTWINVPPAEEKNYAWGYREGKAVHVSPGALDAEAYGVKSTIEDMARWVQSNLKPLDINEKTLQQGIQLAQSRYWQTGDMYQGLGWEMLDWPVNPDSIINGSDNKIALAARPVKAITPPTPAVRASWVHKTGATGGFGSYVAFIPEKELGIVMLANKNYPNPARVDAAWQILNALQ
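20 mM phosphate pH 7.0 + 0.01% (detergent screen) or 0.0001% Triton X-100; 5.3 nM AmpC reagent; cpd preinc 15 min RT; nitrocefin (800 uM stock) to start; A480 q20 s × 4 min; Activity was normalised to no-enzyme and no-compound control wells.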
AmpC no deterg: inhibitors of E. coli AmpC beta-lactamase without detergent | P00811 | AmpC nitrocefin hydrolysis, absorbance 480 nm, 0.0001% Triton | Potency, µM (top dose mostly 57.1 µM), hits mostly inhibitors | hit rate 0.52% among 330,000 | AID 485341; note: nearly all actives have a fitted effect of over 20% in size
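20 mM phosphate pH 7.0 + 0.01% (detergent screen) or 0.0001% Triton X-100; 5.3 nM AmpC reagent; cpd preinc 15 min RT; nitrocefin (800 uM stock) to start; A480 q20 s × 4 min; Activity was normalised to no-enzyme and no-compound control wells.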
AMA1 RON2 block: disrupts binding of P. falciparum AMA1 to RON2. AlphaScreen AMA1-biotinylated RON2 peptide binding. Potency, µM (doses to about 58.2 µM), most hits filed as inhibitors. hit rate 0.2% among 360,000. AID 720542; note: nearly all actives have a fitted effect of over 45% in size
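AMA1 (3D7) with his tag at 25 nM final met compounds first, then biotinylated RON2 peptide at 25 nM; detection used donor plus acceptor beads, 10 µg/mL apiece, read by AlphaScreen after 30 min at room temperature.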
Shiga inhibitor: blocks Shiga toxin action in Vero cells; Vero cells, Shiga toxin protein synthesis inhibition reporter; inhibition, % at 38.7 µM; hit rate 9.2% among 290,000; in the data active = inhibition mostly above about 28%, no sharp cut-off; inactive = mostly below about 43%
CHX counter: counter-screen hit for Shiga toxin inhibitors, cycloheximide. cell reporter, cycloheximide protein synthesis inhibition counterscreen. max response, %. hit rate 12% among 300,000; in the data active = max response mostly above about 13%, no sharp cut-off; inactive = mostly below about 14%; note: read at 38.3 µM for the half of the compounds with a filed dose
SARS PLP yeast: inhibitors of SARS-CoV papain-like protease in yeast. S. cerevisiae expressing SARS-CoV PLpro, growth rescue. Potency, µM (titrated, usually from 32.9 µM), hits mostly activators. hit rate 0.19% among 330,000. AID 485353; calls by dose curve; note: nearly all actives have a fitted effect of over 55% in size
Large screens that a line does not name were inactive. This excerpt belongs to a sample that is enriched for hits. Unless noted, calls come from the whole dose curve; as a rule, active = well fitted curve in the direction sought with a large enough effect; inconclusive = small, poorly fitted or top-dose-only effect, or another doubt; inactive = no such curve, though single readings can be large; an effect the other way counts as inactive or inconclusive.

Cc1ccc(C(=O)NCCc2ccccc2)cc1	AmpC inh detg inconclusive
COc1cc(SC)ccc1C(=O)Nc1ccc2c(c1)CCC2	Shiga inhibitor 95.8, CHX counter 30.5
CC(=O)Nc1ccc(S(=O)(=O)Nc2nnc(C(C)C)s2)cc1	none
CCOc1ccccc1/C=N/Nc1ccnc(=O)[nH]1	CHX counter 24
Clc1ccccc1N=C1NN=C(c2cccs2)CS1	Shiga inhibitor 97.8, CHX counter 53.4
O=C(Nc1ccccc1C(=O)N1CCCCC1)NC1CCCCC1	none
CCC(C)N1CCN(S(=O)(=O)c2ccc(NC(C)=O)cc2)CC1 (configuration not stated)	none
CCN(CC)c1ccc(N)cc1	AMA1 RON2 block 11µM (no result: Shiga inhibitor, CHX counter)
COC(=O)c1cc(-c2c(C)oc3cc(OC)ccc3c2=O)c(C)o1	none
Cn1c(CNc2ccccc2)nc2ccccc21	Shiga inhibitor 67.0, CHX counter 36.6
Cc1ccc2nc(N(CCCN(C)C)C(=O)c3ccco3)sc2c1	none
Cn1c(=O)[nH]c(=O)c2c1nc(N/N=C/c1cccnc1)n2Cc1ccc(Cl)cc1	none
Cc1ccc(CNC(=O)C2CCN(c3nn4cc(-c5ccc(F)cc5)nc4s3)CC2)cc1	none (no result: AmpC no deterg, AMA1 RON2 block, Shiga inhibitor, CHX counter, SARS PLP yeast)
O=C(CCCc1ccccc1)NCc1cn2ccsc2n1	AmpC inh detg inconclusive, CHX counter 17
Cc1cc(C)cc(NC(=O)CN2C(=O)COc3ccc(S(=O)(=O)N4CCCC4)cc32)c1	none
CCc1ccc(C(=O)Nc2nc3ccccc3[nH]2)cc1	AmpC inh detg inconclusive
Cc1ccc(CSCc2nc3ccccc3[nH]2)cc1	Shiga inhibitor 66, CHX counter 39
CCOC(=O)N1CCN(C(=O)/C(=C/c2cccc3ccccc23)NC(=O)c2ccc(OC)cc2)CC1	CHX counter 17
O=C(C[n+]1ccc(C(=O)NCc2ccccc2)cc1)c1ccc(OC(F)F)cc1	none
O=C(Nc1ccc(Cl)c(Cl)c1)c1ccccc1	none (no result: Shiga inhibitor, CHX counter)
COc1cc(/C=N\Nc2nncn2N)ccc1OC(C)=O	CHX counter 17.0
O=C(CC1N=C2c3ccccc3N=C(SCC(=O)Nc3ccc(F)cc3)N2C1=O)NCc1ccco1 (configuration not stated)	none (no result: AmpC no deterg, AMA1 RON2 block, Shiga inhibitor, CHX counter, SARS PLP yeast)
COc1cc(/C=C(/C(=O)O)c2ccc(-c3ccccc3)cc2)cc(OC)c1OC	none
CC(=O)c1sc(-c2cccc(Cl)c2)nc1C	CHX counter 20
O=C(Nc1cc2c(cc1C(=O)O)OCCCO2)c1ccc(F)cc1F	AmpC inh detg inconclusive, CHX counter 17
O=C(CC1S/C(=N/N=C/c2c[nH]c3ccccc23)NC1=O)Nc1ccccc1 (configuration not stated)	AmpC no deterg 25µM
COc1nccc(Nc2ccccc2)c1C#N	AmpC inh detg inconclusive
COc1ccc(NC(=O)CC2CC3CCC2C3)cn1 (configuration not stated)	CHX counter 19.7
c1ccc(-c2cc3c(-n4cccc4)ncnc3o2)cc1	Shiga inhibitor 102, CHX counter 69
O=C(CN1C(=O)c2ccccc2C1=O)N1CCOCC1	SARS PLP yeast inconclusive
c1ccc(-n2nc3c(ccc4cnnc43)[nH]2)cc1	AmpC inh detg inconclusive, Shiga inhibitor 83, CHX counter 43
CC1(C)CC(=O)C2=C(C1)Oc1ncn3nc(-c4cccnc4)nc3c1C2c1ccccc1 (configuration not stated)	none
COc1ccc(C(=O)N(Cc2ccccc2)c2cccc(C)c2)cc1	Shiga inhibitor 24
CN(c1ccc(C(=O)Nc2ccccc2C(F)(F)F)cc1)S(C)(=O)=O	AmpC inh detg inconclusive, Shiga inhibitor 41
Cc1ccc(NCc2ccc(O)c3ncccc23)cc1C	Shiga inhibitor 54, CHX counter 36
CSCc1ccc(C(=O)NCc2ccc(C)cc2)cc1	Shiga inhibitor active, CHX counter 21
COc1ccc(C2C(C(=O)c3ccc(C)o3)=C(O)C(=O)N2Cc2cccnc2)cc1OC (configuration not stated)	AmpC inh detg inconclusive
CCCCCCC(=O)N1CCCC(c2nc(-c3cccc(OC)c3)no2)C1 (configuration not stated)	AmpC inh detg inconclusive
Cc1ccc(C(=O)N2CCN=C2SCc2ccc([N+](=O)[O-])cc2)cc1C	none
CCOc1ccc(/C=C/C(=O)c2ccccc2)cc1	CHX counter 31
CC1(C(=O)NS(=O)(=O)c2ccc(Cl)s2)CCN1C(=O)CCc1ccccc1 (configuration not stated)	none (no result: AmpC inh detg, AmpC no deterg, Shiga inhibitor, CHX counter, SARS PLP yeast)
CCC(C(=O)Nc1ncn[nH]1)(C(F)(F)F)C(F)(F)F	none
CC(C)Cn1cnc2c(SCc3ccccc3Cl)nc(N)nc21	none (no result: AmpC inh detg, AmpC no deterg, Shiga inhibitor, CHX counter, SARS PLP yeast)
Cc1cc(Cl)ccc1OCC(=O)N1CCN(c2ncccn2)CC1	none
Cc1cc(C(=O)NCc2ccc3c(c2)OCO3)ccc1[N+](=O)[O-]	CHX counter 25
COc1ccc(Oc2nccc(OC)c2C#N)cc1	CHX counter 19.6
COc1ccc(Cc2nc3ccc(C(=O)NC(C)Cc4ncccc4C)cc3o2)cc1OC (configuration not stated)	CHX counter 30
COc1cc(OC)cc(C(=O)N[C@H](C(=O)OCC(=O)c2ccc(F)cc2)C(C)C)c1	none
O=C(O)[C@H](Cc1ccccc1)Nc1ccc([N+](=O)[O-])cn1	none
CC(C)NS(=O)(=O)c1ccc(NC(=S)NC(=O)c2ccc(-c3ccccc3)cc2)cc1	none
Cc1ccc(C)c(NC(=O)c2cc(C)nc3ccccc23)c1	none (no result: Shiga inhibitor)
CCn1cc(Br)c(C(=O)Nc2cccc(SC)c2)n1	Shiga inhibitor active, CHX counter 32
CC1(C)CC(=O)C2=C(C1)OC(N)=C(C#N)C2Cc1ccccc1 (configuration not stated)	AmpC no deterg 0.32µM
CC(=O)Nc1ccc(C(=O)OCc2ccccc2Br)cc1	Shiga inhibitor 58, CHX counter 27
CCc1ccc2[nH]c3nc(SCCN4CCOCC4)nnc3c2c1	AmpC inh detg inconclusive, Shiga inhibitor 17.4, CHX counter 20.9
O=C(CCN1C(=O)c2ccccc2C1=O)Nc1ccc(-c2cn3ccsc3n2)cc1	Shiga inhibitor 52, CHX counter 33
CCCNC(=O)C1(C)CCN(C(=O)c2ccccc2F)C1 (configuration not stated)	none (no result: AmpC inh detg, AmpC no deterg, Shiga inhibitor, CHX counter, SARS PLP yeast)
O=C(c1cc(COc2c(F)cccc2F)on1)N(Cc1ccccc1)CC1CC1	CHX counter 18.3
O=C(c1ccco1)N1CCN(c2ncnc3c(-c4ccc(Cl)cc4)nsc23)CC1	Shiga inhibitor 101, CHX counter 48
O=C(CC1CCCC1)Nc1nc2ccccc2[nH]1	AmpC inh detg inconclusive, CHX counter 28
Cc1cccc2sc(NC(=O)Cn3cccc3)nc12	none
O=C(CC1Sc2ncnn2C1=O)Nc1ccccc1 (configuration not stated)	AmpC inh detg inconclusive, CHX counter 17
COc1ccc(/C=C/C2=CC(C)(C)NC(=S)N2)cc1OC	none
COc1ccc(CN(C)C(=O)c2ccc(NC(=O)CC3SC(N4CCCC4)=NC3=O)cc2)c(OC)c1 (configuration not stated)	none (no result: Shiga inhibitor, CHX counter)
